Screening results as filed in PubChem BioAssay.
RGS4 inh: human RGS4 inhibition | Transcreener GDP fluorescence polarization, RGS4-accelerated GTP hydrolysis | Potency, µM (series often up to 114 µM), for inactives: top-dose activity change, negative = inhibition, most hits filed as inhibitors | 390,000 tested, 0.039% active; active = well fitted inhibition curve with a large enough effect; inconclusive = small, poorly fitted or top-dose-only effect; inactive = no such curve, though single readings can be large or run the other way; also: potency is read from the fitted curve at half-maximal effect; % is scaled to controls: 0 for no effect and ±100 for the full control effect; nearly all actives have a fitted effect of over 75% in size
Target sequence (P49798 whole entry, looked up): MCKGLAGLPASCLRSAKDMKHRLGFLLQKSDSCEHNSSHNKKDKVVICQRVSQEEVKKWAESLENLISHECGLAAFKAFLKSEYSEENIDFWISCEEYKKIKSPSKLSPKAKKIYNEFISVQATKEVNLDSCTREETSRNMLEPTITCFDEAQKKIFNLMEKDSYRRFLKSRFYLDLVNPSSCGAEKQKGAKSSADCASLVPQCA
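MLSMR compounds (23 nl, pin-transferred) preincubated 10 min at room temperature with a 500nM (2x) first reagent, then RGS4 at 900nM (2x) plus Transcreener GDP mix added; fluorescence polarization (620/688 nm) read before and after 90 min at 30 °C.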
D3 antag: blocks the human D3 dopamine receptor; P35462; D3R cells, DiscoveRx beta-arrestin luminescence, antagonist mode; hits give low values; max response, negative = inhibition, %; 360,000 tested, 2.5% active; AID 652054; in the data active = max response below about -50%; inconclusive = no clear call, values can overlap the other calls; also: % is scaled to controls: 0 for no effect and ±100 for the full control effect
Target sequence (P35462 whole entry, looked up): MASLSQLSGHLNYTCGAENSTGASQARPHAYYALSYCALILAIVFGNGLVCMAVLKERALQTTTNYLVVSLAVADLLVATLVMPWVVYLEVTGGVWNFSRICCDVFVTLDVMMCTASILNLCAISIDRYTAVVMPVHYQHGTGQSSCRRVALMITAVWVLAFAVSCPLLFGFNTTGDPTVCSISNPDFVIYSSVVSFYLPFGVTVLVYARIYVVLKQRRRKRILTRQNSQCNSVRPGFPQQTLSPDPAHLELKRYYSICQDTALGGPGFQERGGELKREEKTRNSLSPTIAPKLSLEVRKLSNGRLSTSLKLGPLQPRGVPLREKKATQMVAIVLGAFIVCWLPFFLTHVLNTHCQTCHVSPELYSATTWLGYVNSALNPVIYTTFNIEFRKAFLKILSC
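Cells plated overnight at 1500 cells/well, then exposed to library compounds with dopamine controls for 90 minutes at 37 degrees C. DiscoveRx reagent added for 30–60 minutes at room temperature; luminescence read, quantitative HTS format.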
DRD3 agonist: D3 dopamine receptor (human) agonism; P35462; D3R DiscoveRx beta-arrestin cells, luminescence, 90 min; max activation, %; 410,000 tested, 0.58% active; AID 652048; in the data active = max activation above about 30%; also: 0% is about no effect
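Cells at 1500/well, incubated overnight, then treated with pinned compounds (dopamine as control) for 90 min at 37 degrees C. DiscoveRx reagent added for 30 - 60 minutes at room temperature; luminescence read.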
uPA generation: cell surface uPA generation inhibition; cell surface uPA generation assay, qHTS; 330,000 tested, 0.31% active; Potency, µM (doses to about 38.3 µM), for inactives: at the top dose activity change, negative = inhibition, most hits filed as inhibitors; active = well fitted inhibition curve with a large enough effect; inconclusive = small, poorly fitted or top-dose-only effect; inactive = no such curve, though single readings can be large or run the other way; tested in mouse RAW 264.7 cells; also: potency is read from the fitted curve at half-maximal effect; % is scaled to controls: 0 for no effect and ±100 for the full control effect; nearly all actives have a fitted effect of over 55% in size
* hit, by the source's call; ? = inconclusive; . = no result shown; [ ] = remark or other dose. A selection: hits, their analogues and other compounds. The true share with any hit is near 3.1%.

SMILES | RGS4 inh | D3 antag | DRD3 agonist | uPA generation
CCOC(=O)c1cccc(C2=CC(=O)C[C@H](c3ccc(OC)c(OC)c3)C2)c1 | 5.6% | 88.1 | 51.8* | 11.8%
COc1ccc(Cn2c(CO)cnc2SCc2ccc(C)cc2)cc1 | -45.7% | . | -1.2 | .
CCOC(=O)[C@H](CCc1ccccc1)N[C@@H](C)C(=O)N1Cc2cc(OC)c(OC)cc2C[C@H]1C(=O)O | . | . | 5.7 | .
Cc1ccc(N2CCN(CCc3nc4cc(NS(C)(=O)=O)ccc4n3C)CC2)cc1 | -0.9% | 0.0 | -5.5 | 7.3%
CCC(=O)OCC(=O)[C@@]1(OC(=O)CC)[C@H](C)C[C@H]2[C@H]3[C@H]([C@@H](O)C[C@@]21C)[C@@]1(C)C=CC(=O)C=C1C[C@H]3Cl | . | . | 0.9 | .
CS/C(N)=N/N=C/c1ccc([N+](=O)[O-])cc1 | ? | -50.7* | -0.5 | -2.6%
COC(=O)c1cc2occc2n1CC(=O)Nc1ccc(N(C)C)cc1 | -23.8% | . | 6.4 | .
CC(C)(C)C1CCc2c(sc3nc(-c4cc5cc(Cl)ccc5oc4=O)[nH]c(=O)c23)C1 (configuration not stated) | 7.1% | . | -10.9 | .
CCOC(=O)CSc1nc2sc3c(c2c(=O)n1Cc1ccccc1)CC(C(C)C)OC3 (configuration not stated) | -0.4% | . | -2.0 | .
COC(=O)C(NC(=O)c1ccccc1C)(Nc1ncc(S(=O)(=O)c2ccc([N+](=O)[O-])cc2)s1)C(F)(F)F (configuration not stated) | 0.3% | -77.4* | -6.6 | 0.1%
CCCCNc1c(-c2ccc(OC)c(SC(C)CC)c2)nc2ccc(Cl)cn12 (configuration not stated) | -12.0% | 48.2 | 3.0 | 0.7%
COc1cc(-c2cc(C(=O)OCC(=O)NC3CC3)c3ccccc3n2)cc(OC)c1OC | -9.1% | 58.4 | 32.5* | -2.1%
COCCNS(=O)(=O)c1ccc2c(c1)C(=O)c1cc(S(=O)(=O)NCCOC)ccc1-2 | 6.3% | 11.7 | -1.1 | 1.7%
CCCCN1CCNC[C@H]1Cc1ccc(O)cc1 | 27.3% | -92.1* | -9.8 | -0.7%
COc1cc(OC)cc(C(=O)N2CCN(C3CCCCC3)CC2)c1 | 3.8% | ? | -6.0 | -1.4%
CCN(CC)c1ccc2cc(-c3nc(-c4ccc(OC)cc4)cs3)c(=O)oc2c1 | -24.3% | 102.1 | 33.0* | 5.9%
CCn1cc(CCC(=O)NC(C)c2ccccc2)c2ccccc21 (configuration not stated) | -10.1% | -54.6* | -0.3 | -2.8%
NS(=O)(=O)c1ccc(N=Nc2c(-c3ccccc3)[nH]n(-c3nc(-c4ccccc4)cs3)c2=O)cc1 | 4.5% | -65.9* | -32.3 | -5.9%
O=C(CCN1C(=O)/C(=C/c2ccc(Cl)cc2)SC1=S)Nc1cccc(C(=O)O)c1 | ? | -27.6 | 9.9 | 4.5%
Cc1ccccc1NC(=O)Nc1nc(C(N)C2CCCCC2)cs1 (configuration not stated) | . | -83.8* | -10.8 | .
COc1ccc(C(=O)Nc2cccc(C(=O)OCc3cc(=O)n4nc(C5CC5)sc4n3)c2)cc1 | -25.0% | . | 5.7 | .
c1ccc(-c2nc(N3CCCCCC3)c3ccccc3n2)nc1 | 4.0% | -126.8* | -18.0 | -13.9%
C/C(=N\NC(=O)Cc1csc(N2CCOCC2)n1)c1ccccc1 | -14.8% | 14.0 | 8.2 | -0.7%
CCC(=O)N1CCc2cc(CNC(=O)Cc3ccc(F)cc3)ccc21 | -0.2% | . | -2.0 | .
Cc1ccc(C(=O)COC(=O)C(CC(C)C)NC(=O)C2CCC(C)CC2)cc1 (configuration not stated) | 26.1% | . | -2.6 | .
SMILES | RGS4 inh | D3 antag | DRD3 agonist | uPA generation
COc1ccc(CCN2C(=O)CSC2=Nc2ccc(C(C)C)cc2)cc1OC | -3.0% | 45.9 | 43.4* | -12.0%
Cc1c(C(=O)N/N=C/c2ccccc2)[nH]c2ccc(Cl)cc12 | -7.7% | -0.8 | -5.5 | 2.82µM*
CCCCCCSc1ccc([C@H]2N[C@@](Cc3ccccc3)(C(=O)OC)[C@H]3C(=O)N(CC)C(=O)[C@@H]23)cc1 | -1.6% | 3.0 | 1.0 | 3.3%
CC1CCCC(NC(=O)CSc2n[nH]c(=O)n2Cc2ccccc2)C1C (configuration not stated) | 18.6% | -4.0 | 48.1* | 5.4%
Cc1cccc(N2CCN(CCNC(=O)c3cc4c(s3)CS(=O)(=O)C4)CC2)c1C | 2.8% | 5.6 | 86.1* | 4.4%
Cc1ccc(CNS(=O)(=O)c2cc(C(=O)Nc3cccc(C(F)(F)F)c3)ccc2F)cc1 | 1.6% | . | -5.7 | .
O=C(c1cccc(S(=O)(=O)N2CCc3ccccc3C2)c1)N1CCN(c2ccccc2)CC1 | 2.9% | 13.9 | 1.5 | -2.1%
Cc1cc(Cl)ccc1OCc1n[nH]c(=S)n1C1CCCCC1 | -39.3%[56.9 µM] | -63.6* | -3.0 | 2.1%
COCc1ccc(-c2c(-c3ccsc3)oc(=O)c3cc(OC)c(OC)cc23)cc1 | 9.0% | 121.4 | 41.5* | 3.4%
Cc1ccc(NC(=O)N2CCC(C(=O)c3ccc(F)cc3)CC2)cc1 | -11.4% | 5.9 | -4.4 | 6.3%
CC(CCc1ccccc1)NCc1cccc2ccccc12 (configuration not stated) | 1.1% | -53.8* | 2.6 | 13.1%
COC(=O)c1ccc(-n2c(/C=C\c3cccc(Br)c3)nc3ccccc3c2=O)cc1 | -17.7% | . | -5.7 | .
Cc1ccc(C)c(OCC(=O)N2CCc3ccccc3C2)c1 | 10.2% | 0.2 | -3.9 | -12.1%
CC[C@@]1(c2ccccc2)C(=O)N(C(=O)OC)N1C(=O)OC | -28.7% | 0.0 | 26.7 | -6.3%
Cc1ccc2nc(C3CCCCC3)c(Cc3cccc(Cl)c3)n2c1 | . | 42.7 | 4.2 | .
O=S(=O)(c1ccc(F)cc1)N1CCN(CC(O)COCc2cccs2)CC1 (configuration not stated) | 18.5% | -28.3 | 0.4 | 0.0%
O=C1C=C(NC2=CC3OC(c4ccccc4)OCC3OC2=O)CCC1 (configuration not stated) | ? | -72.4* | -6.5 | -3.3%
COc1ccc(C(=O)C2CCCN(Cc3c[nH]c4ccccc34)C2)c(OC)c1 (configuration not stated) | 7.7%[11.4 µM] | -96.0* | -13.1 | -20.5%
CC(C)C[C@H]1CNC(=S)N1CC1CCCN1C[C@H](Cc1ccc(O)cc1)N1C[C@H](Cc2ccccc2)N(CC2CCCCC2)C1=S (some centres not stated) | -4.5% | -81.2* | -43.7 | 12.5%
COc1cc2c(cc1OC)CN(C(=O)c1cccs1)CC2 | -23.3%[11.4 µM] | -10.9 | -1.6 | -3.1%
CCC(CO)Oc1cc(NCc2ccccc2O)c2ncn(C(C)C)c2c1 (configuration not stated) | -4.9% | 182.8 | 50.4* | 10.1%
COC(=O)c1c(NC(=O)/C=C/c2ccco2)sc2c1CCC2 | -9.2% | 14.3 | -7.4 | -2.7%
CS(=O)(=O)c1ccc(C(=O)OCC(=O)NCC2CCCO2)cc1[N+](=O)[O-] (configuration not stated) | 3.9% | . | . | .
c1ccc(COc2ncnc3c2ncn3CCCN2CCN(Cc3cccc4ccccc34)CC2)cc1 | . | -67.1* | -5.3 | .
NC(=O)c1ccccc1OCC(=O)NS(=O)(=O)c1ccccc1 | 11.1% | -65.5* | -1.8 | 13.0%
COc1cccc2sc3cc(NCc4ccc5c(c4)OCO5)ccc3c(=O)c12 | 4.3% | 27.7 | -8.2 | 9.9%
CCC(Sc1nnc(C)n2c1cc1occc12)C(=O)Nc1ccccc1F (configuration not stated) | 18.1% | . | 7.6 | .
COc1ccc([C@H]2CC(=O)C=C(c3ccc4ccccc4c3)C2)cc1OC | 17.5% | 38.1 | 41.8* | 17.4%
CCOc1ccc(/C=N/Nc2ccccn2)cc1 | -1.4% | 0.3 | -1.0 | 6.31µM*
